From PubChem BioAssay AID588335 (The Scripps Research Institute Molecular Screening Center, 2011) come the findings set out here.

In all, about 360,000 compounds went through this assay and about 4,500 (1.2%) were called active. For the sample, actives were picked, then their nearest neighbours and some compounds at random. Unmarked numbers belong to inactive results. No stated cut-off is given here; in the data, active means inhibition above about 30%; inactive means the rest.

This assay can be described thus: inhibition of GDH and TPI enzymes – biochemical, absorbance, full deck, artefact control for M. tuberculosis FBA inhibitor project, primary screen (AID 588335).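 Further: 0% = DMSO wells and 100% = wells lacking the enzyme.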 Particulars: GDH-TPI coupled enzyme counterscreen, NADH absorbance; at 4.8 µM; hits give high values. (In general: The purpose of a counterscreen is to sort out artefacts and off-target activity.)
The inhibition is the change of the read-out against control, counted positive when it falls. As to `Cc1ccc(S(=O)(=O)N2CCOCC2)cc1C(=O)NC(=S)N(Cc1ccccc1)C(C)C`, the inhibition was -2.59%.
The result for `Cc1cc(C)cc(C(=O)NCC(=O)OCC(=O)N2CCCCC2)c1` reads -3.76%; that for `O=C(CCNC(=O)c1ccccc1Cl)NN=Cc1ccco1`, 10.8%; that for `CSc1ccc(/C=C/C(=O)NC23CC4CC(CC(C4)C2)C3)cc1`, 14.4%.
The result for `COc1ccc(S(=O)(=O)NC(C)C(=O)NCc2ccncc2)cc1Cl` (configuration not stated) reads -4.46%; that for `COc1ccc(/C=N/OCc2ccccc2C#N)c(OC)c1`, -3.57%; that for `CC(NCC(=O)Nc1ccccc1C(=O)NC1CC1)c1ccccc1Cl` (configuration not stated), -5.56%.
The result for `O=C(N/N=C/c1ccc(Br)o1)c1cncc(Br)c1` reads 33.6% (active).
In the case of `Cc1cc(C)cc(OCC(=O)NNC(=O)c2cc3ccccc3oc2=O)c1`, the inhibition was 11.9%.
On to `COc1cc2nc(CN(C)Cc3ccc(F)cc3)[nH]c(=O)c2cc1OC`, for which the inhibition is -3.88%.
The result for `CCOc1ccccc1NC(=O)C1CCCN(S(=O)(=O)c2ccccc2)C1` (configuration not stated) reads 11.6%; that for `O=C(NCc1cccnc1)c1cc(C2CCCN(C(=O)CCCc3ccccc3)C2)on1` (configuration not stated), -5.31%; that for `COc1ccc(N/N=C2/CCCCC2=O)cc1`, 1.13%.
Turning to `O=C(O)CCn1c(O)c(C=C2N=c3ccccc3=N2)sc1=S`, the inhibition is 22.8%.
The result for `Cc1noc(COc2ccccc2OCc2onc(C)c2Cl)c1Cl` reads -5.03%; that for `Cc1cc(C(=O)N2CCCC2(C)C(=O)O)c(C)o1` (configuration not stated), -1.83%; that for `CC(C)c1ccccc1OCC(O)CN(CC(O)COc1cccc2ccccc12)C(C)C` (configuration not stated), 6.49%.
The result for `CN1CCN(CCNC(=O)Nc2ccc([N+](=O)[O-])cc2)CC1` reads 35.1% (active).
The result for `COc1ccc2c3c(c(=O)oc2c1OCC(=O)C(C)(C)C)CCCC3` reads -0.64%.
As for `Cc1c(C)c2c(OCC(=O)NCCCO)cc3c(c2oc1=O)CCC(C)(C)O3`, the inhibition is 15%.
The result for `O=C(N/N=C/c1ccoc1)c1ccc(Cl)cc1Cl` reads -4.38%; that for `Nc1ccc(-c2nnc(-c3ccc(-c4ccccc4)cc3)o2)cc1`, 49.1% (active); that for `CN(C)c1ccc(Nc2c3c4c(cccc4n(C)c2=O)C(=O)c2ccccc2-3)cc1`, 5.68%.
The result for `CCO[C@@H]1OC(C(N)=O)=C[C@H](c2ccc(Br)cc2)[C@H]1CCCO` reads -4.48%; that for `Cc1ccc(N2C(=O)C3C4C=CC(CC4)C3C2=O)cc1Cl` (configuration not stated), 0%.
With `CCNC(=O)c1ccc(OCC(=O)Nc2ccc(F)cc2)c(OC)c1`, the inhibition is 0.63%.
Take `COCCN1C(=O)C(=O)/C(=C(/O)c2ccc(S(=O)(=O)N3CCOCC3)cc2)C1c1ccc(O)c(OC)c1` (configuration not stated): the inhibition is 5.9%.
The result for `O=C(NCc1cccs1)c1ccc2c(c1)ncn2C1CCCC1` reads -1.75%.
The result for `O=C1C=C(c2ccnc3cc(Cl)ccc23)C[C@@H](c2ccc3c(c2)OCO3)C1` reads 1.34%; that for `CCn1c(NC(=O)c2nn(C)cc2Br)nc2ccccc21`, 6.37%.
Regarding `COc1ccccc1C1=CC(=O)CCC1`, the inhibition was 10.9%.
The result for `CCOC(=O)C1CCN(S(=O)(=O)c2ccc3c(c2)N(C)C(=O)CC(=O)N3C)CC1` reads 6.72%; that for `COC(=O)c1ccc(COc2ccc(/C=C/C(=O)c3ccc(OC)c(CSCC(=O)O)c3)cc2OC)cc1`, 7.37%.
The result for `COc1cc(OC)c(C(=O)NNC(=O)c2ccc(NS(=O)(=O)c3cccs3)cc2)cc1OC` reads 12.8%; that for `COC(=O)c1sc(NC(=O)COC(=O)C2CCC2)c(C(=O)OC)c1C`, -0.7%.
The result for `CNC(=S)N/N=C/c1cn(Cc2ccc(C)cc2)c2ccccc12` reads 37% (active); that for `CSc1ccc(-c2c(C#N)c(N)nc3c2c(C)nn3-c2ccccc2)cc1`, 21.3%; that for `COc1cc(/C=N/NC(=O)c2cccnc2)ccc1OC(=O)c1cccc(Br)c1`, 7.96%.
Consider `C=CCn1c(=NC(=O)c2cccs2)sc2cc(NC(C)=O)ccc21`, for which the inhibition was 31.8% (active).
The result for `COc1cc(/C=N/NC(=O)Nc2ccccc2)ccc1OCCOc1ccccc1C` reads 18.8%.
The result for `O=C(Nc1ccc(OCC(=O)N2CCOCC2)cc1)c1cc(F)c(F)cc1Cl` reads 6.18%; that for `O=C(NCCN1CCN(Cc2ccccc2)CC1)c1cc2c(=O)[nH]c3ccccc3c2s1`, 24.2%; that for `Cc1c(C=O)c2ccccn2c1C(=O)c1ccncc1`, 23.7%.
The result for `COc1ccc(Cn2cc(CN3CCS(=O)(=O)N(Cc4ccc(-c5cccc(Cl)c5)cc4)C(C)C3=O)nn2)cc1` (configuration not stated) reads 12.3%; that for `Cc1nc2ccc(C(=O)N/N=C/c3ccc(O)cc3)cc2[nH]1`, 36.4% (active).
For `O=c1[nH]c(/C=C\c2cccc(C(F)(F)F)c2)nc(O)c1[N+](=O)[O-]`, the inhibition was 16.2%.
`CC1(C)CC(=O)C2=C(C1)NCN(CCCN1CCOCC1)C2`: the inhibition is 6.39%.
The result for `Cc1cccc(N2O[C@H]3C=CC2CCCC3)n1` reads -10.9%.
The result for `Cc1ccc(S(=O)(=O)N2CCOCC2)cc1C(=O)OC1CCCCC1=O` (configuration not stated) reads -12.1%; that for `C/C(=N\NC(=S)Nc1ccc(C)cc1)c1cc2ccccc2o1`, 77.5% (active).
For the molecule `COc1ccc(/C=N/Nc2nc(-c3ccc(C)cc3)c(C#N)c(=O)[nH]2)cc1`, the inhibition was 10%.
The result for `NC(N)=NCCCc1cn(CC(=O)N2CCNCC2)nn1` reads 1.79%.
The result for `Cc1cc(=O)[nH]c(Nc2cccc(Br)c2)n1` reads -6.37%; that for `Cn1cccc1/C=N/NC(=O)c1ccc(OC(F)(F)C(F)F)cc1`, 35.9% (active); that for `O=C(CNc1cccc(S(=O)(=O)N2CCCCC2)c1)Nc1ccccc1F`, 5.6%.
The result for `Fc1cc(Br)ccc1NC(=S)Nc1cccnc1` reads -0.63%.
For `NC(=S)c1ccc(C(N)=S)o1`, the inhibition is 33.3% (active).
The result for `COc1ccc(N2CCN(C(=O)CNS(=O)(=O)c3ccc(C)c(C)c3)CC2)cc1` reads 10.1%.
In the case of `Cc1cc2nc(-c3ccc(NC(=O)c4cccnc4)cc3)oc2cc1C`, the inhibition is 34.4% (active).
The result for `C=CCNC(=O)COc1coc(CN2CCN(Cc3ccccc3)CC2)cc1=O` reads -4.97%.
The result for `Cc1ccc(S(=O)(=O)N(NC2=NS(=O)(=O)c3ccccc32)C(=O)c2ccccc2)cc1` reads 4.78%.
The result for `COc1ccc(CCNS(=O)(=O)c2cc3c(cc2C)NC(=O)CO3)cc1OC` reads -4.31%; that for `CCC1CCCCN1CCCNC(=O)c1cc2c(Cl)nc3ccccc3c2s1` (configuration not stated), 0.39%.
`Cc1cccc(NC(=O)/C=C/c2ccc3c(c2)OCO3)n1`: the inhibition is 28.3%.
As for `CC1CCCCC1NC(=O)COC(=O)Cc1ccc(Cl)cc1` (configuration not stated), the inhibition is 3.03%.
The result for `C=CCN(c1ccc(C(=O)Nc2cc(C)cc(C)c2)cc1)S(C)(=O)=O` reads 4.51%; that for `COc1ccc(/C=C/C(=O)OCC(=O)NC2CCCCCC2)cc1OC`, 27.3%.
As to `CN(C)Cc1ccc(F)cc1Sc1cc(Cl)ccc1Cl`, the inhibition was 6.23%.
The result for `Nc1nc(NCCCN2CCOCC2)nc(Nc2ccccc2)c1[N+](=O)[O-]` reads 28.5%; that for `COC(=O)N/N=C/c1c[n+]([O-])c2ccccc2[n+]1[O-]`, 32.6% (active); that for `CCn1c(SCC(=O)NCC2CCCO2)nc2ccccc21` (configuration not stated), -11%.
The result for `CCCCn1c(N)c(N(CCC(C)C)C(=O)COC(=O)c2ccc(CC)cc2)c(=O)[nH]c1=O` reads 9.06%; that for `COc1ccc(-c2ccc(Nc3ccc(S(=O)(=O)N4CCCC4)cc3)nn2)cc1OC`, 50.4% (active); that for `COc1ccc(C#Cc2c(-c3ccc(OC)cc3)oc3ccc(-c4ccc5c(c4)OCO5)cc23)cc1`, 5.83%.
The result for `COc1ccc(O)c(C(=O)c2cnc3onc(C(C)C)c3c2)c1` reads 5.83%.
On to `CCOC(=O)c1ccn(-c2nc(-c3ccco3)cc(C(F)(F)F)n2)n1`, for which the inhibition was 35.1% (active).
The result for `CC1(C)Cc2ccccc2/C(=C/C(=O)c2ccccc2)N1` reads 4.27%; that for `COc1ccc(/C=C(/NC(=O)c2ccccc2)C(=O)Nc2cccc(C(=O)O)c2)cc1`, 29.7%.
The result for `O=C(CCNC(=O)c1ccccc1)NN=Cc1ccc(Br)o1` reads 8.77%.
The result for `O=C(Cc1ccccc1)Nc1cccc(C(=O)N/N=C/c2ccco2)c1` reads 12.2%; that for `CCSc1nc2c(c(=O)[nH]1)C(c1cccnc1)C(C(=O)OC(C)C)=C(C)N2` (configuration not stated), 0.91%; that for `Cc1cc(=O)oc2c3c(cc(OCC(=O)N[C@H](C(=O)O)c4ccccc4)c12)OC(C)(C)CC3`, 31.4% (active).
With `CCN(CC)c1ccc(/C=N/Nc2nc(C)cc(=O)[nH]2)cc1`, the inhibition was 37.7% (active).
As to `CC(C)OC(=O)c1ccc(COc2ccc3ccc(=O)oc3c2)o1`, the inhibition was 6.9%.
For the molecule `Cc1cccc(C)c1NC(=S)N(Cc1cccnc1)Cc1ccccc1Cl`, the inhibition was 0.63%.
The result for `CCn1nc(NC(=O)c2ccco2)c2cc3ccc(C)cc3nc21` reads -4.08%; that for `COc1ccccc1/C=C/C(=O)NC(=S)N1CCOCC1`, 18.2%; that for `Cc1ccc(/C=N/NC(=O)c2cc3ccccc3cc2O)o1`, 34.5% (active).
The result for `CCCn1nc(NS(=O)(=O)c2ccc(F)cc2)c2cc3ccccc3nc21` reads 6.9%; that for `Cc1ccc2nc(Nc3ncc4c(n3)CC(C)(C)CC4=O)nc(C)c2c1`, 1.22%.
The result for `Cc1[nH]n(C)c(=O)c1C(=O)c1c(-c2c(Cl)cccc2Cl)noc1C` reads 10.3%.
With `CC(C)CC1(C(=O)NCc2ccccn2)C=CCN1C(=O)c1ccccc1` (configuration not stated), the inhibition was 1.72%.
